Screens as filed in PubChem.
Hits are enriched below; roughly 19% of the tested compounds scored in any of these assays.
TDP1 cell noCPT = qHTS for Inhibitors of human tyrosyl-DNA phosphodiesterase 1 (TDP1): qHTS in cells in absence of CPT. DT40 Tdp1-/- hTDP1 cells, no CPT, ATP luminescence, 48 h. Potency, µM (top dose mostly 46.2 µM), for the others: at the highest dose activity change, negative = growth inhibition, most hits filed as inhibitors. 420,000 tested, 15% active; also: potency is read from the fitted curve at half-maximal effect; nearly all actives have a fitted effect of over 55% in size
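Chicken DT40 Tdp1-/- cells complemented with human TDP1, screened without camptothecin (DMSO vehicle only), 400 cells/well. Compounds pin-transferred, cells incubated at 37 °C for at least 48 hr. Growth read as ATP-dependent luminescence (CellTiter-Glo, 30 min at RT).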
uPA generation = inhibitors of cell surface uPA generation; cell surface uPA generation assay, qHTS; Potency, µM (doses to about 38.3 µM), inactives show top-dose activity change, negative = inhibition, hits mostly inhibitors; 330,000 tested, 0.31% active; active = well fitted inhibition curve with a large enough effect; inconclusive = small, poorly fitted or top-dose-only effect; inactive = no such curve, though single readings can be large or run the other way; tested in mouse RAW 264.7 cells; also: potency is read from the fitted curve at half-maximal effect; nearly all actives have a fitted effect of over 55% in size
IL-1B inflam inh = inhibitors of inflammasome signaling (IL-1 beta secretion); 360,000 tested, 4.7% active; AID 743279; THP-1 LPS/ATP IL-1B secretion, AlphaLISA, 16 h; active compounds read low; activity change, % at 57.5 µM; in the data active = activity change below about -50%; inconclusive = mostly about -30% to -49%
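Secreted IL-1B measured by AlphaLISA bead assay after 16 h compound exposure of THP-1 cells; compounds (final up to 57.5 uM) added 1 h before LPS (250 ng/mL) and ATP (1.25 mM) stimulation; lower signal means less secretion.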
HT1080 IDH1KD tx = HT-1080 IDH1 knockdown cell toxicity (counter line) | HT-1080 IDH1 knockdown viability, ATP luminescence, 48 h | Potency, µM (series often up to 46.1 µM), inactives show at the top dose activity, negative = toxicity, hits mostly cytotoxic | 360,000 tested, 2% active;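 also: potency is read from the fitted curve at half-maximal effect; 0% = DMSO wells and -100% = cell-free medium wells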
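Luminescent ATP read-out (CellTiter-Glo, 10 min at room temperature) after 48 h compound exposure at 37 °C gave viability of IDH1-knockdown HT-1080 cells. Activity was normalised to DMSO and cell-free wells, then fitted as concentration-response curves.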
DT40 TDP1 CPT = DT40-hTDP1 cell growth loss with CPT. chicken DT40 Tdp1-/-;hTDP1 cells + 20 nM CPT, ATP luminescence, 48 h. Potency, µM (titrated, usually from 46.2 µM), inactives show at the highest dose activity change, negative = growth inhibition, usual class: inhibitors. 420,000 tested, 12% active. AID 686979; also: potency is read from the fitted curve at half-maximal effect; nearly all actives have a fitted effect of over 55% in size
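Chicken DT40 Tdp1-/- cells complemented with human TDP1, 400 cells/well, exposed to compounds plus 20 nM camptothecin for at least 48 h at 37 C; viability read as ATP content by CellTiter-Glo luminescence.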
HT1080-NT tox = kills 2HG-producing HT-1080-NT fibrosarcoma cells | HT-1080-NT fibrosarcoma viability, CellTiter-Glo ATP luminescence, 48 h | Potency, µM (highest dose often 46.1 µM), inactives show at the highest dose activity, negative = less viability, most hits filed as cytotoxic | 360,000 tested, 1.6% active | AID 686970;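 also: NT is the 2HG producing partner of a matched IDH1 knockdown line; potency is read from the fitted curve at half-maximal effect; 0% = DMSO-treated cells and -100% = media-only wells without cells; nearly all actives have a fitted effect of over 55% in size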
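Read-out is CellTiter-Glo luminescence after 10 minutes at room temperature, following 48 hours' compound treatment of HT-1080-NT cells (750 cells/well, RPMI, 5% FBS, 37 degrees C).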
The depositor's hits bear a star. Unless noted, calls follow the shape of the dose curve; as a rule, active = well fitted curve in the direction sought with a large enough effect; inconclusive = small, poorly fitted or top-dose-only effect, or another doubt; inactive = no such curve, though single readings can be large; an effect the other way counts as inactive or inconclusive. Unless noted, % is scaled to controls: 0 for no effect and ±100 for the full control effect.

For COc1ccccc1Nc1c2ccccc2nc2ccccc12 the results were TDP1 cell noCPT 16µM*, uPA generation -20%, IL-1B inflam inh -93*, HT1080 IDH1KD tx inconclusive, DT40 TDP1 CPT 16µM* and HT1080-NT tox 16µM*.
CCOC(=O)[C@]12CCC=C1N(Cc1ccco1)C(=O)[C@H](CC(=O)NCCC(C)C)C2 was read as TDP1 cell noCPT -27%, IL-1B inflam inh 8, HT1080 IDH1KD tx 8%, DT40 TDP1 CPT -1% and HT1080-NT tox 11%.
For CC1=CC(=C(c2ccc(N)cc2)c2ccc(N)cc2)C=CC1=N the results were TDP1 cell noCPT 3µM* and DT40 TDP1 CPT 2.7µM*.
Screening Cc1ccc(CN2CCNC(=O)C2CC(=O)NCCCn2nnc3ccccc32)cc1 (stereo not drawn) returned TDP1 cell noCPT 4%, IL-1B inflam inh -7, HT1080 IDH1KD tx -1%, DT40 TDP1 CPT 5% and HT1080-NT tox 2%.
`Cc1cccc(C)c1NC(=O)c1nc(S(=O)(=O)Cc2ccccc2F)ncc1Cl` gave TDP1 cell noCPT 5µM* and DT40 TDP1 CPT 1.3µM*.
Screening Cc1ccc(NC(=O)CN(C)S(=O)(=O)c2ccc3c(c2)CCC(=O)N3)c(C)c1 returned TDP1 cell noCPT -30% and DT40 TDP1 CPT -21%.
`Cc1[nH]c2ccccc2c1C(O)c1ccncc1` (stereo not drawn) gave TDP1 cell noCPT -23%, uPA generation -1%, IL-1B inflam inh 37, HT1080 IDH1KD tx -2%, DT40 TDP1 CPT 26% and HT1080-NT tox 9%.
`Cc1cc(C(=O)N2CCCC(N3CCN(c4cccc(C(F)(F)F)c4)CC3)C2)c(C)o1` (stereo not drawn) gave TDP1 cell noCPT 12µM*, uPA generation 0%, IL-1B inflam inh inconclusive, HT1080 IDH1KD tx -14%, DT40 TDP1 CPT 16µM* and HT1080-NT tox -27%.
For Cn1c(CN2CCCCC2)nc2cc(NC(=O)c3ccccc3Cl)ccc21 the results were TDP1 cell noCPT 23µM*, IL-1B inflam inh 14, HT1080 IDH1KD tx inconclusive, DT40 TDP1 CPT 16µM* and HT1080-NT tox -18%.
CCNC(=O)C1(C)CCCN(C(=O)c2sc(-c3ccccc3)nc2C)C1 (stereo not drawn) was read as TDP1 cell noCPT 9%, IL-1B inflam inh 11, HT1080 IDH1KD tx 11%, DT40 TDP1 CPT 0% and HT1080-NT tox -1%.
COc1ccc(/C=C/C(=O)c2c(O)c(OC)c3occc3c2OC)cc1OC was read as TDP1 cell noCPT 10µM*, HT1080 IDH1KD tx 11µM*, DT40 TDP1 CPT 11µM* and HT1080-NT tox 18µM*.
`COc1cccc(NC(=O)Nc2ccc3nsnc3c2)c1` gave TDP1 cell noCPT inconclusive, uPA generation -5%, IL-1B inflam inh -56*, HT1080 IDH1KD tx 3%, DT40 TDP1 CPT inconclusive and HT1080-NT tox 3%.
Screening Cc1nn(CC(=O)Nc2nnc(C(C)C)s2)c(=O)c2ccccc12 returned TDP1 cell noCPT 14%, uPA generation inconclusive, IL-1B inflam inh 0, HT1080 IDH1KD tx 24%, DT40 TDP1 CPT 1% and HT1080-NT tox 21%.
`CCOC(=O)c1sc2nc(CC(=O)OC)nc(NCCN3CCOCC3)c2c1C` gave TDP1 cell noCPT inconclusive, uPA generation -11%, IL-1B inflam inh 6, HT1080 IDH1KD tx 1%, DT40 TDP1 CPT -6% and HT1080-NT tox 10%.
Screening COc1cccc(C(=O)Nc2cccc(-c3ccc(N4CCOCC4)nn3)c2)c1OC returned TDP1 cell noCPT 23µM*, uPA generation -9%, IL-1B inflam inh -10, HT1080 IDH1KD tx inconclusive, DT40 TDP1 CPT inconclusive and HT1080-NT tox -21%.
OC(COc1c(F)cc(Br)cc1F)CN1CCc2ccccc2C1 (stereo not drawn) was read as TDP1 cell noCPT inconclusive, uPA generation inconclusive, IL-1B inflam inh -7, HT1080 IDH1KD tx 1%, DT40 TDP1 CPT inconclusive and HT1080-NT tox -2%.
O=c1c2ccccc2oc2cc(O)c(C3COCC(CO)C(O)C(O)C3O)c(O)c12 (stereo not drawn) was read as TDP1 cell noCPT 0% and DT40 TDP1 CPT 10%.
For COc1ccc(-c2nc3cnc(OC)nc3n(Cc3cccc(OC)c3)c2=O)cc1 the results were TDP1 cell noCPT -11% and DT40 TDP1 CPT 5%.
CNC(=S)N1CCN=C1Nc1nc(C)cc(C)n1 was read as TDP1 cell noCPT 6%, uPA generation -3%, IL-1B inflam inh -5, HT1080 IDH1KD tx 27%, DT40 TDP1 CPT 17% and HT1080-NT tox 0%.
CCOc1ccc(C2OC34CCCCC3C(C#N)(C#N)C2(C#N)C(=N)O4)cc1OC (stereo not drawn) was read as TDP1 cell noCPT 16µM*, uPA generation 0%, IL-1B inflam inh -6, HT1080 IDH1KD tx 1%, DT40 TDP1 CPT 13µM* and HT1080-NT tox 0%.
`CCC(=O)N[C@@H]1c2ccccc2C2(CCN(Cc3ccccn3)CC2)[C@H]1OC` gave TDP1 cell noCPT -6% and DT40 TDP1 CPT 6%.
`COc1cc(SC)ccc1C(=O)Nc1cccc(S(=O)(=O)NC2=NCCCCC2)c1` gave TDP1 cell noCPT inconclusive, uPA generation 2%, IL-1B inflam inh -13, HT1080 IDH1KD tx -5%, DT40 TDP1 CPT 21µM* and HT1080-NT tox -13%.
CC(C)CC(N)c1csc(Nc2cnccn2)n1 (stereo not drawn) was read as TDP1 cell noCPT 9.2µM*, IL-1B inflam inh -16, HT1080 IDH1KD tx -11%, DT40 TDP1 CPT 13µM* and HT1080-NT tox -27%.
Screening CCSc1ncc(Cl)c(C(=O)Nc2ccc(S(=O)(=O)N(C)c3ccccc3)cc2)n1 returned TDP1 cell noCPT 12µM* and DT40 TDP1 CPT 12µM*.
`COc1ccc(C(=O)c2ccc(N(C)C)cc2)c2ccccc12` gave TDP1 cell noCPT 1.5µM*, uPA generation inconclusive, IL-1B inflam inh 55, HT1080 IDH1KD tx 2.8µM*, DT40 TDP1 CPT 1µM* and HT1080-NT tox 1.6µM*.
For Cc1ccc(NC(=S)N/N=C/c2c(Cl)cccc2Cl)c(C)c1 the results were TDP1 cell noCPT 1.5µM*, uPA generation -10%, IL-1B inflam inh 78, HT1080 IDH1KD tx 0.52µM*, DT40 TDP1 CPT 1.3µM* and HT1080-NT tox inconclusive.
